Source: PubChem BioAssay (several laboratories)
GDH-TPI inh: GDH-TPI coupled enzyme inhibition counter-screen | GDH-TPI coupled enzyme counterscreen, NADH absorbance | hit rate 1.2% among 360,000 | inhibition, % at 4.8 µM; in the data active = inhibition above about 30%
FadD28 FP inh: inhibitors of Mycobacterium tuberculosis FadD28 bisubstrate binding; AID 588549; FadD28 bisubstrate probe binding, fluorescence polarization; hit rate 0.22% among 360,000; inhibition, % at 12.5 µM; in the data active = inhibition above about 8.5%, passing the limit was not always enough
BioA inh: BioA (M. tuberculosis) enzyme inhibition. purified M. tuberculosis BioA enzyme, plate reader. inhibition, % at 9.99 µM. hit rate 0.096% among 360,000. AID 602481; in the data active = inhibition above about 40%
Rv3671c protease: inhibitors of M. tuberculosis serine protease Rv3671c; hit rate 0.048% among 320,000; AID 2606; P9WHR9; inhibition, % at 5.96 µM; in the data active = inhibition above about 38%;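 also: extracellular domain of Rv3671c used as enzyme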
Target sequence (P9WHR9 whole entry, looked up, the tested form may be a part): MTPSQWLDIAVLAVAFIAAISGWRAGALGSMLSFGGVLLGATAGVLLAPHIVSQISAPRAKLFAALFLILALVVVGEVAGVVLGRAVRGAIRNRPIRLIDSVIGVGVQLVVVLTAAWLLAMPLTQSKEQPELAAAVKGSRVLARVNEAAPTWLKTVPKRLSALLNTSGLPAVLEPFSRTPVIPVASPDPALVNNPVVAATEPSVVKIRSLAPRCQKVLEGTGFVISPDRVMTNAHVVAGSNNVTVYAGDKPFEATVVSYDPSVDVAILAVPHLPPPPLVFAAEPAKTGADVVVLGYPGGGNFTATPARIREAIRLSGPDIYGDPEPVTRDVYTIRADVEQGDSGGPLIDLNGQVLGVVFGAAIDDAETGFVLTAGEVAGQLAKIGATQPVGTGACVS
FBA Mtb inh: Mtb fructose-bisphosphate aldolase inhibition; AID 588726; P9WQA3; inhibition, % at 1 µM; hit rate 2.3% among 360,000; purified M. tuberculosis FBA, fluorescence read-out; in the data active = inhibition above about 27%
Of the large screens only hits and unclear results are named; the others gave an inactive call. The list is not random: actives were taken first. Their share in the collection is about 3%.

Clc1ccc(-c2ccc(C=Nc3ccc(N4CCOCC4)cc3)o2)c(Cl)c1	none
Cn1c(=O)c2c(nc(-c3ccc(N(CCCl)CCCl)cc3)n2C)n(C)c1=O	GDH-TPI inh 39, FBA Mtb inh active (no result: Rv3671c protease)
COC(=O)c1ccc(CSc2ncnc3c2sc2nc(N4CCOCC4)c4c(c23)CCCC4)o1	GDH-TPI inh 32
O=C(Nc1nc2ccc(F)cc2s1)c1cccs1	GDH-TPI inh 40.2 (no result: BioA inh)
COC(=O)c1ccccc1-c1ccc(/C=N/NC(=O)c2cc3ccccc3o2)o1	GDH-TPI inh 52 (no result: BioA inh)
Cc1noc(C)c1NC(=O)N(C)C[C@H]1Oc2ccc(NS(=O)(=O)c3cn(C)cn3)cc2CC(=O)N([C@@H](C)CO)C[C@@H]1C	none (no result: GDH-TPI inh, FadD28 FP inh, Rv3671c protease, FBA Mtb inh)
Cc1ccc(NC(=O)COC(=O)/C=C/c2ccc(Br)o2)cc1S(=O)(=O)N(C)C	none (no result: BioA inh)
Cc1cccc(N=C2NC(=O)/C(=C/C=C/c3ccco3)S2)c1C	FadD28 FP inh 11.2 (no result: BioA inh)
COc1ccc(/C=C2\SC(=O)N(CCC(=O)N3CCCCC3CCO)C2=O)cc1 (stereo unspecified)	GDH-TPI inh 40
O=C(N/N=C/C(Cl)=C/c1ccccc1)c1ccco1	GDH-TPI inh 35
CCc1cc(=O)oc2cc(OC(C)C(=O)NCC(O)c3ccccc3)c(Cl)cc12 (stereo unspecified)	none
CN(C(=O)c1cnccn1)c1nnc(-c2cnccn2)s1	GDH-TPI inh 31
CCOc1cc(/C=C2\SC(=S)N(C(C(=O)O)c3ccccc3)C2=O)ccc1O (stereo unspecified)	GDH-TPI inh 37.5
C[C@H]1CN([C@@H](C)CO)C(=O)CCCn2nncc2CO[C@H]1CN(C)C(=O)CCCN(C)C	none (no result: GDH-TPI inh, FadD28 FP inh, Rv3671c protease, FBA Mtb inh)
CCCc1cc(NCCCO)n2c(nc3ccccc32)c1C#N	FBA Mtb inh active
COC(=O)CC1C(=O)NCCN1C(=O)c1ccc(S(=O)(=O)N2CCOCC2)cc1 (stereo unspecified)	FadD28 FP inh 14
COc1cc(/C=C2\SC(=S)N(NC(=O)c3cccc(O)c3)C2=O)ccc1O	FadD28 FP inh 12.8 (no result: Rv3671c protease)
COc1ccccc1CNC(=O)C1CCCN(S(=O)(=O)c2c(C)[nH]c(=O)[nH]c2=O)C1 (stereo unspecified)	FBA Mtb inh 65.5
CCOC(=O)/C(=N\Nc1ccccc1)P(=O)(c1ccccc1)c1ccccc1	GDH-TPI inh 51.0
CC(=O)Nc1ccc(NC(=O)COc2ccc(-c3ccc(C#N)cc3)cc2)cc1	none
C[C@H]1CN([C@@H](C)CO)C(=O)c2cc(C#CCN(C)C)cnc2O[C@H]1CN(C)Cc1ccccc1	none (no result: GDH-TPI inh, FadD28 FP inh, Rv3671c protease, FBA Mtb inh)
COc1ccc(/C=C2\SC(=O)N(CCn3cnnn3)C2=O)cc1	GDH-TPI inh 38 (no result: BioA inh)
Cc1ccccc1C(=O)N(C)[C@H]1C[C@H]2c3[nH]c4ccccc4c3CCN2C(=O)[C@H]1[C@H](C)O	none (no result: Rv3671c protease)
Cc1cc(NCCCN(C)C)n2c(nc3ccccc32)c1C#N	FBA Mtb inh active
Cc1ccccc1Nc1n[nH]c(=S)s1	none (no result: Rv3671c protease)
CCOP(=O)(OCC)c1nc(Cc2ccccc2)oc1NCc1ccccc1	none (no result: BioA inh)
CCN1C(=O)[C@H]2[C@@H](c3ccc(-c4cc(C(C)=O)cs4)cc3)N3CCC[C@@]3(C(=O)OC)[C@H]2C1=O	GDH-TPI inh 40
CCS(=O)(=O)Nc1ccc(-c2nc3cccnc3s2)cc1	FBA Mtb inh active
C#CCOc1ccc(C2C3=C(CC(C)(C)CC3=O)N(CC(=O)O)C3=C2C(=O)CC(C)(C)C3)cc1OC	none
O=C(CSC(=S)N1CCCC1)N/N=C/c1c(O)[nH]c(=S)[nH]c1=O	GDH-TPI inh 46.2
O=C(C[C@H]1CC[C@@H]2[C@H](COC[C@H](O)CN2Cc2nccs2)O1)NCc1ccccc1	none (no result: GDH-TPI inh, FadD28 FP inh, Rv3671c protease, FBA Mtb inh)
CCCC(=O)Nc1ccc2c(c1)C(=O)N(C)C[C@@H](OC)[C@@H](C)CN(C(=O)c1cnccn1)[C@@H](C)CO2	none (no result: GDH-TPI inh, FadD28 FP inh, Rv3671c protease, FBA Mtb inh)
C[C@H]1CN([C@@H](C)CO)C(=O)Cc2cc(NC(=O)Nc3cccc4ccccc34)ccc2O[C@H]1CN(C)C(=O)Nc1ccc(C(F)(F)F)cc1	none (no result: GDH-TPI inh, FadD28 FP inh, Rv3671c protease, FBA Mtb inh)
CCOC(=O)c1ccc(-c2ccc(/C=C(\C#N)C(=O)NCC3CCCO3)o2)cc1 (stereo unspecified)	GDH-TPI inh 34
COc1ccc(C(=O)N/N=C\C(C)=C\c2ccccc2)cc1OC	GDH-TPI inh 51
CC(=O)N1CCC2(CC1)CC(=O)c1cc(Cl)ccc1O2	none
CCc1noc(C)c1C(=O)Nc1cc(S(=O)(=O)N2CCCCC2)ccc1N(C)C	none
Cc1cccc(-n2c(C)nc3ccccc3c2=O)c1C	none (no result: BioA inh)
CC1CCCN(Cc2c(O)ccc3c(=O)c(-c4ccc(Cl)cc4)coc23)C1 (stereo unspecified)	none (no result: Rv3671c protease)
